“And” between values parts separate entries of the source, which are not always exact repeats. Identical values can stand only once. The source made the active and inactive calls. How the source made its calls: active means hit-call score of the fitted dose curve at least 0.9, where 1 is the maximum; inactive means score below 0.9.
How the values were obtained:
[1] = BSK_CASM3C_SRB: Viability Assessment in the BioMAP Diversity Plus: CASM3C Assay (AID 2283050); details: primary human coronary artery smooth muscle cells;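 further: cells exposed to compound for 24 h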
[2] = read-out: Thrombomodulin, THBD (gene 7056); assay: BSK_CASM3C_Thrombomodulin: BioMAP Diversity Plus: CASM3C Assay for Thrombomodulin Biomarker Activity (AID 2283051); details: primary human coronary artery smooth muscle cells; actives raise or lower the signal;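 further: thrombomodulin protein level measured by ELISA 24 h after dosing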
[3] = read-out: Tissue Factor, F3 (gene 2152); assay: BSK_CASM3C_TissueFactor: BioMAP Diversity Plus: CASM3C Assay for Tissue Factor Biomarker Activity (AID 2283052); details: primary human coronary artery smooth muscle cells; actives raise or lower the signal;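 further: cell surface tissue factor protein level read by ELISA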
[4] = read-out: Interferon-gamma inducible Protein 10 (IP10), CXCL10 (gene 3627); assay: BSK_hDFCGF_IP10: BioMAP Diversity Plus: hDFCGF Assay for Interferon-gamma inducible Protein 10 (IP10) Biomarker Activity (AID 2283053); details: primary human foreskin fibroblasts; actives raise or lower the signal
Method in brief: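 ELISA read-out of IP-10 (CXCL10) from primary human skin fibroblasts, 24 h after compound addition. Gain or loss of signal versus DMSO baseline, bidirectional curve fitting.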

[5] = read-out: Urokinase-type plasminogen activator receptor (uPAR), PLAUR (gene 5329); assay: BSK_CASM3C_uPAR: BioMAP Diversity Plus: CASM3C Assay for Urokinase-type plasminogen activator receptor (uPAR) Biomarker Activity (AID 2283054); details: primary human coronary artery smooth muscle cells; actives raise or lower the signal;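 further: cell-surface uPAR protein level quantified by ELISA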
[6] = read-out: Vascular cell adhesion molecule 1 (VCAM1), VCAM1 (gene 7412); assay: BSK_CASM3C_VCAM1: BioMAP Diversity Plus: CASM3C Assay for Vascular cell adhesion molecule 1 (VCAM1) Biomarker Activity (AID 2283055); details: primary human coronary artery smooth muscle cells; actives raise or lower the signal;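 further: VCAM-1 protein level quantified by ELISA on the cells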
[7] = read-out: Collagen III, COL3A1 (gene 1281); assay: BSK_hDFCGF_CollagenIII: BioMAP Diversity Plus: hDFCGF Assay for Collagen III Biomarker Activity (AID 2283056); details: primary human foreskin fibroblasts; actives raise or lower the signal
Method in brief: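 Human foreskin fibroblast primary cultures sampled 24 h after dosing; Collagen III quantified by ELISA. Signal fitted bidirectionally against DMSO baseline.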

[8] = read-out: Epidermal growth factor receptor (EGFR), EGFR (gene 1956); assay: BSK_hDFCGF_EGFR: BioMAP Diversity Plus: hDFCGF Assay for Epidermal growth factor receptor (EGFR) Biomarker Activity (AID 2283057); details: primary human foreskin fibroblasts; actives raise or lower the signal
Method in brief: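 ELISA readout of EGFR on human dermal fibroblasts (primary foreskin cells), 24 h post-dosing; bidirectional curve fit vs DMSO baseline, gain or loss of signal scored.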

[9] = read-out: Interleukin-8 (IL8), CXCL8 (gene 3576); assay: BSK_hDFCGF_IL8: BioMAP Diversity Plus: hDFCGF Assay for Interleukin-8 (IL8) Biomarker Activity (AID 2283058); details: primary human foreskin fibroblasts; actives raise or lower the signal
Method in brief: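 Primary human foreskin fibroblasts (hDFCGF system) dosed with chemical; IL-8 measured by ELISA 24 hours later. Bidirectional curve fitting relative to DMSO baseline; cytotoxicity tracked in parallel cultures by SRB total protein staining.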

[10] = BSK_hDFCGF_Proliferation: Cell Proliferation Assessment in the BioMAP Diversity Plus: hDFCGF Assay (AID 2283059); details: primary human foreskin fibroblasts;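 further: curves fitted for both rise and fall of signal versus DMSO baseline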
Method in brief: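 Primary human foreskin fibroblasts, sub-confluent; […]; 10% TCA fix, 0.1% SRB stain, A560 total protein. Gain/loss fitted bidirectionally vs DMSO control.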

Measured: AC50

O=C(O)C(F)(F)OC(F)(F)C(F)(F)OC(F)(F)C(F)(F)OC(F)(F)F
inactive: all assays above

CO[Si](C)(CCC(F)(F)C(F)(F)C(F)(F)C(F)(F)C(F)(F)C(F)(F)F)OC
not listed: [10]
inactive: all other assays above

CC(C)CCCC(C)CCO (stereo not given)
active: [1] 32.2 µM | [3] 29.9 µM | [5] 31.3 µM | [6] 31.9 µM | [10] 32.8 µM
inactive: all other assays above

CCN=C1C=CC(=C(c2ccc(N(CC)CC)cc2)c2ccc(N(CC)CC)cc2)c2ccccc21
active: [1] 5.3 µM and 5.29 µM | [2] 1.03 µM and 1.42 µM | [3] 149 nM and 1.21 µM | [4] 1.52 µM and 1.32 µM | [5] 3.87 µM and 3.2 µM | [6] 5.39 µM and 2.81 µM | [7] 1.15 µM and 1.3 µM | [9] 2.89 µM and 2.29 µM | [10] 180 nM and 151 nM
inactive: [8]

NC(=O)C(F)(F)C(F)(F)C(F)(F)C(F)F
inactive: all assays above

OCCCCC(F)(F)C(F)(F)C(F)(F)C(F)(F)F
inactive: all assays above

OCC(O)CC(F)(F)C(F)(F)C(F)(F)C(F)(F)C(F)(F)C(F)(F)C(F)(F)C(F)(F)F (stereo not given)
not listed: [10]
inactive: all other assays above

CC(C)(C)c1cc(CCC(=O)NCCCCCCNC(=O)CCc2cc(C(C)(C)C)c(O)c(C(C)(C)C)c2)cc(C(C)(C)C)c1O
not listed: [10]
inactive: all other assays above

O=C1c2c(O)ccc(Nc3ccc(CCO)cc3)c2C(=O)c2c([N+](=O)[O-])ccc(O)c21
active: [1] 4.72 µM | [2] 20 µM | [4] 20 µM | [7] 20 µM
not listed: [10]
inactive: all other assays above

NS(=O)(=O)C(F)(F)C(F)(F)C(F)(F)C(F)(F)C(F)(F)C(F)(F)F
active: [4] 37.3 µM and 28.8 µM | [10] 50.8 µM and 50.6 µM
inactive: all other assays above

CN(C(=O)C(F)(F)C(F)(F)C(F)(F)F)[Si](C)(C)C
not listed: [10]
inactive: all other assays above

C[C@]12CC[C@H]3C(=CCc4cc(O)ccc43)[C@@H]1CCC2=O
inactive: all assays above

Nc1cc([N+](=O)[O-])cc(Cl)c1O
not listed: [10]
inactive: all other assays above

OCC(O)CC(F)(F)C(F)(F)C(F)(F)C(F)(F)F (stereo not given)
not listed: [10]
inactive: all other assays above

Brc1nc2ccccc2s1
active: [10] 31.5 µM
inactive: all other assays above

Cc1cc(C)c(O)c(C(C)(C)C)c1
active: [1] 27.2 µM | [3] 27.4 µM | [4] 35.9 µM | [5] 31.2 µM | [6] 29.5 µM | [7] 20 µM | [10] 18.8 µM
inactive: [2] | [8] | [9]

O=C(F)C1(F)C(F)(F)C(F)(F)C(F)(F)C(F)(F)C1(F)F
not listed: [10]
inactive: all other assays above

NCC(F)(F)C(F)(F)C(F)(F)C(F)(F)C(F)(F)C(F)(F)F
not listed: [10]
inactive: all other assays above

O=S(=O)(O)CCC(F)(F)C(F)(F)C(F)(F)C(F)(F)C(F)(F)C(F)(F)C(F)(F)C(F)(F)F
inactive: all assays above

O=C=Nc1cccc2c(N=C=O)cccc12
inactive: all assays above

NC(=O)C(F)(F)C(F)(F)C(F)(F)F
inactive: all assays above

FC(F)(F)C(F)(F)C(F)(F)C(F)(F)C(F)(F)C(F)(F)CC[Si](Cl)(Cl)Cl
inactive: all assays above

NC(=O)C(F)(F)C(F)(F)C(F)(F)C(F)(F)C(N)=O
not listed: [10]
inactive: all other assays above

CCN(CC)c1ccc(N=Nc2ccccc2)cc1
active: [1] 20 µM | [2] 11.3 µM | [6] 3.04 µM | [7] 3.65 µM | [10] 8.62 µM
inactive: [3] | [4] | [5] | [8] | [9]

Cc1cnccn1
inactive: all assays above

OC(O)C(F)(F)C(F)(F)F
inactive: all assays above

CCN(CC)c1ccc(C=O)c(O)c1
active: [10] 30.4 µM
inactive: all other assays above

COC(F)(C(F)F)C(F)(F)F (stereo not given)
inactive: all assays above

O=C(O)CCC(F)(F)C(F)(F)C(F)(F)F
inactive: all assays above

O=C(O)C(F)(F)C(F)(F)C(F)(F)OC(F)(C(F)(F)F)C(F)(F)F
inactive: all assays above

CC1=CC2C3C=CC(C3)C2C1C (stereo not given)
active: [10] 28.2 µM
inactive: all other assays above

O=C=NCc1cccc(CN=C=O)c1
inactive: all assays above

O=C(O)C(F)(F)C(F)(F)C(F)(F)OC(F)(F)F
inactive: all assays above

Source: PubChem BioAssay (EPA / NIEHS)
